Measurements taken from PubChem BioAssay (NCI).
About 83,000 compounds went through this panel and 20% of them were active in at least one assay; those are over-represented in the sample as a whole.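 96-well plates, one dose, 48 hours. Percent growth reported; active if below 10.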 Values without a mark were called inactive. Calls of active or inactive are those of the source.

These compounds were tested on HL-60(TB) leukemia (assay: NCI-60 one-dose screen, 48 h (100 = growth as untreated, 0 = no growth, -100 = all killed)). Settings: 10 µM unless noted.

With COC1=CC(c2ccc[nH]2)=N/C1=C\c1[nH]c(C)c(CC(=O)OCc2ccccc2)c1CCC(=O)OCc1ccccc1 the growth was -31.1% (active).
In the case of CC(C)(C)n1cc(-c2ccnc(NCCCNS(=O)(=O)c3ccc(C(F)(F)F)cc3)c2)c(-c2cccc(O)c2)n1, the growth is reported as -24.5% (active).
COc1ccc(/C=C2\COc3ccc(O)c(O)c3C2=O)c(OC)c1 was tested, and the growth was -13.2% (active).
In the case of COc1cc(N=Nc2cc(Cc3ccc(N(C)C)cc3)c(N)cc2N(C)C)c2ncccc2c1, the growth is reported as -55.5% (active).
In the case of COc1ccc2c(c1)c(-c1nonc1-c1cn(C)c3ccc(OC)cc13)cn2C, the growth is reported as -1.01% (active).
For CCOC(=O)N1CCC(N=C2CSc3nnc(-c4cc(C(F)(F)F)cc(C(F)(F)F)c4)n3N2)CC1, the growth was -40.7% (active).
C/C(=N\Nc1cc(C)nc2ccc(Br)cc12)c1ccc([N+](=O)[O-])cc1 was tested, and the growth was -37.4% (active).
In the case of CCOc1cc2ncc(C#N)c(Nc3ccc(OCc4ccccn4)c(Cl)c3)c2cc1NC(=O)/C=C/CN(C)C, the growth is reported as 2.7% (active).
CC1=C[C@@H]2c3c(c(O)c(O)c4oc5cc(O)cc(O)c5c(=O)c34)[C@@H](c3cc(O)c(O)c4oc5cc(O)cc(O)c5c(=O)c34)[C@@H]2C(C)(C)C1 was tested, and the growth was -3.85% (active).
With CC[C@]1(O)CC2CN(CCc3c([nH]c4ccccc34)[C@@](C(=O)OC)(c3cc4c(cc3OC)N(C=O)[C@H]3[C@@](O)(C(=O)OC)[C@H](OC(C)=O)[C@]5(CC)C=CCN6CC[C@]43[C@@H]65)C2)C1 (stereo not given in full) the growth was 7.11% (active).

First: Cc1cn(-c2cc(NC(=O)c3ccc(C)c(Nc4nccc(-c5cccnc5)n4)c3)cc(C(F)(F)F)c2)cn1
Second: Nc1nc(N)c2c(n1)NC(c1cccc(Nc3ccnc4cc(C(F)(F)F)ccc34)c1)CC(c1ccccc1)=N2 (stereo not given)
The growth of the first is higher: 53.3% for the first, 34.8% for the second.

Compared with CNc1nc(NC)c2cn[nH]c2n1, CNC(=O)c1cc(Oc2ccc3nc(NC(=O)Nc4ccc(Cl)c(Cl)c4)sc3c2)ccn1 is lower in growth: 103% for the first, 78.8% for the second.

Going from COC(=O)[C@]12CCC(C)(C)C[C@H]1[C@H]1C(=O)C[C@@H]3[C@@]4(C)c5c([nH]c6ccccc6c5=O)C(C)(C)[C@@H]4CC[C@@]3(C)[C@]1(C)CC2 to CC1(C)C(=O)/C(=C\c2cccnc2)C[C@]2(C)[C@H]3CC=C4[C@@H]5C[C@@](C)(C(=O)O)CC[C@]5(C)CC[C@@]4(C)[C@]3(C)CC[C@@H]12, the growth rises from 21.8% to 104%.

Compared with Cc1cc2c(cc1C)Nc1sc(NC(=O)CN3CCN(C)CC3)nc1C(=O)N2, COc1ccc(C2=NN(c3nc(-c4ccc(OC)cc4)c(C#N)c(=O)n3C)C(=O)CC2)cc1 is higher in growth: 83.3% for the first, 99.5% for the second.

Compared with CC(C)Cn1c2c(c(=S)[nH]c1=O)CCC2, CC(C)COC(=O)NC(C)(C)C is lower in growth: 107% for the first, 85.2% for the second.

Going from CCN(CC)C(=O)CCCCCn1c2ccccc2c2c3c(c4c5ccccc5[nH]c4c21)C(=O)N(O)C3=O to COc1cc(C2CC(c3ccccc3)=NN2C=O)ccc1Oc1nc2c(c(=O)n(C)c(=O)n2C)n1C (stereo not given), the growth rises from 21.8% to 101%.

Going from COC1OCC(O)C(O)C1O (stereo not given) to COc1ccc(C(=O)C(C)C)c2ccccc12, the growth falls from 102% to 78.9%.

Going from O=S(=O)(Nc1ncccn1)c1ccc(Nc2ccc3nnc(-c4ccncc4)n3n2)cc1 to Cc1ccnc2nc(C(=O)OCC(=O)Nc3ccc(-c4ccccc4)cc3)nn12, the growth falls from 101% to 72.8%.

Compared with NC(=N\N=C/c1cccc([N+](=O)[O-])c1)/C(N)=N\N=C/c1cccc([N+](=O)[O-])c1, NC(=S)Nc1ccc2c(c1)Cc1ccccc1-2 is lower in growth: 104% for the first, 77.4% for the second.

Going from N#Cc1c(-c2ccc(C(F)(F)F)cc2)c(F)c(NCCC2CCC(O)C2)n2c1nc1ccccc12 (stereo not given) to CC(C)(C)n1cc(-c2ccnc(NCCNS(=O)(=O)c3cccc4ccccc34)c2)c(-c2cccc(O)c2)n1, the growth rises from 25.1% to 71%.

First: CCC1N=C(N)N=C(N)N1c1ccc(Cl)cc1 (stereo not given)
Second: O=C(CCc1nc(-c2cccc(Cl)c2)no1)Nc1ccccn1
The growth of the first is lower: 75.4% for the first, 102% for the second.

Compared with C=C(C)[C@@H]1CC[C@]2(C#N)CC[C@]3(C)[C@H](CC[C@@H]4[C@@]5(C)CCCNC(C)(C)[C@@H]5CC[C@]43C)[C@@H]12, CCCCCCC(CC#N)(CCC)CCCC (stereo not given) is higher in growth: 83.9% for the first, 112% for the second.

O=c1oc2ccccc2cc1-c1csc(N=Nc2c(O)[nH]c3ccc(Cl)cc23)n1 showed a growth of 105%.
